Holding throughout (conditions): mRNA level, 48 h; actives raise or lower the signal
Read-out in experiment [1]: Glutamate-cysteine ligase catalytic (GCLC), GCLC (gene 2729)
The experiment in a line: LTEA_HepaRG_GCLC: Life Technologies and Expression Analysis (LTEA) Assay for Glutamate-cysteine ligase catalytic (GCLC) using HepaRG (AID 2283498). The essentials:
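HepaRG, 48 h exposure, 8-pt half-log series from 100 uM, 0.5% DMSO vehicle; TaqMan qRT-PCR for GCLC mRNA, housekeeping-normalized; bidirectional curve fit vs DMSO baseline.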

Read-out in experiment [2]: growth arrest and DNA damage 45 (GADD45G), GADD45G (gene 10912)
The experiment in a line: LTEA_HepaRG_GADD45G: Life Technologies and Expression Analysis (LTEA) Assay for growth arrest and DNA damage 45 (GADD45G) using HepaRG (AID 2283499). The essentials: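 Differentiated human HepaRG cells, 48 h post-plating, exposed 48 h in serum-free induction medium to 8 half-log concentrations (top 100 uM, 0.5% DMSO) in duplicate. GADD45G mRNA measured by Fluidigm TaqMan qRT-PCR, normalized to ACTB, GAPDH, POLR2A; bidirectional fit versus DMSO.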

Read-out in experiment [3]: Glutamate-cysteine ligase regulatory (GCLM), GCLM (gene 2730)
The experiment in a line: LTEA_HepaRG_GCLM: Life Technologies and Expression Analysis (LTEA) Assay for Glutamate-cysteine ligase regulatory (GCLM) using HepaRG (AID 2283500). In outline:
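Endpoint is GCLM transcript level by qRT-PCR, normalized to three housekeeping genes, after 48 h chemical exposure of human HepaRG cells (0.5% DMSO vehicle, top 100 uM, half-log dilutions). Fitting was bidirectional relative to DMSO.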

Read-out in experiment [4]: Glutathione S-transferase M3 (GSTM3), GSTM3 (gene 2947)
The experiment in a line: LTEA_HepaRG_GSTM3: Life Technologies and Expression Analysis (LTEA) Assay for Glutathione S-transferase M3 (GSTM3) using HepaRG (AID 2283501). The essentials:
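Differentiated human HepaRG cells were exposed in duplicate for 48 h in serum-free induction medium, 8 points from 100 uM top in half-log steps, 0.5% DMSO. GSTM3 mRNA was measured by TaqMan qRT-PCR, normalized to ACTB, GAPDH and POLR2A; bidirectional fit versus DMSO.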

Read-out in experiment [5]: Heat shock 70 kDa protein 1 (HSPA1A), gene 3303
The experiment in a line: LTEA_HepaRG_HSPA1A: Life Technologies and Expression Analysis (LTEA) Assay for Heat shock 70 kDa protein 1 (HSPA1A) using HepaRG (AID 2283502). The essentials: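 Cells were plated and cultured for 48 h, then switched to serum-free induction medium. Chemicals were added at eight half-log concentrations up to 100 uM for 48 h. RNA was then isolated and HSPA1A measured by qRT-PCR with bidirectional curve fitting against DMSO.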

Read-out in experiment [6]: Hypoxia-inducible factor 1-alpha (Homo sapiens) (UniProt Q16665)
The experiment in a line: LTEA_HepaRG_HIF1A: Life Technologies and Expression Analysis (LTEA) Assay for Hypoxia-inducible factor 1 (HIF1A) Trancription factor using HepaRG (AID 2283503). The essentials: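 HIF1A transcript level read by qRT-PCR (ACTB, GAPDH, POLR2A normalization) after 48 h chemical exposure of HepaRG cultures. Eight half-log concentrations, top 100 uM, 0.5% DMSO vehicle, duplicates; bidirectional curve fit against DMSO baseline.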

Read-out in experiment [7]: 3-Hydroxy-3-Methylglutaryl-CoA Synthase 2 (HMGCS2), HMGCS2 (gene 3158)
The experiment in a line: LTEA_HepaRG_HMGCS2: Life Technologies and Expression Analysis (LTEA) Assay for 3-Hydroxy-3-Methylglutaryl-CoA Synthase 2 (HMGCS2) using HepaRG (AID 2283504). The essentials: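 Human HepaRG cells in serum-free induction medium were exposed in duplicate for 48 h to 8-point half-log series from 100 uM top in 0.5% DMSO. HMGCS2 mRNA measured by TaqMan qRT-PCR, normalised to ACTB, GAPDH, POLR2A; bidirectional fit versus DMSO.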

Read-out in experiment [8]: HGF (gene 3082)
The experiment in a line: LTEA_HepaRG_HGF: Life Technologies and Expression Analysis (LTEA) Assay for Hepatocyte Growth Facto (HGF) using HepaRG (AID 2283505). The essentials: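 Differentiated HepaRG cells in serum-free induction medium exposed 48 h in duplicate, 8 half-log concentrations from 100 uM in 0.5% DMSO. HGF mRNA by qRT-PCR, normalised to ACTB, GAPDH, POLR2A; bidirectional fitting.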

Read-out in experiment [9]: Insulin Like Growth Factor 1 (IGF1), IGF1 (gene 3479)
The experiment in a line: LTEA_HepaRG_IGF1: Life Technologies and Expression Analysis (LTEA) Assay for Insulin Like Growth Factor 1 (IGF1) using HepaRG (AID 2283506). The essentials:
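Cells are thawed, plated and cultured 48 h, then exposed in duplicate to chemical (highest 100 uM, half-log steps, 0.5% DMSO) for another 48 h. Total RNA is analysed by Fluidigm qRT-PCR for IGF1 expression relative to vehicle.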

Read-out in experiment [10]: Insulin-like growth factor-binding protein 1 (IGFBP1), IGFBP1 (gene 3484)
The experiment in a line: LTEA_HepaRG_IGFBP1: Life Technologies and Expression Analysis (LTEA) Assay for Insulin-like growth factor-binding protein 1 (IGFBP1) using HepaRG (AID 2283508). In outline: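 HepaRG cells, plated 48 h then switched to serum-free induction medium, exposed in duplicate for 48 h to 8-point half-log series from 100 uM in 0.5% DMSO. mRNA measured by qRT-PCR, normalized to ACTB/GAPDH/POLR2A; bidirectional fit versus DMSO.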

Read-out in experiment [11]: Interleukin 6 (IL6), IL6 (gene 3569)
The experiment in a line: LTEA_HepaRG_IL6: Life Technologies and Expression Analysis (LTEA) Assay for Interleukin 6 (IL6) using HepaRG (AID 2283509). In outline:
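qRT-PCR read-out of IL6 transcript, normalized to three housekeeping genes, after 48 h chemical exposure of HepaRG cells; 8-point half-log series, top 100 uM, 0.5% DMSO vehicle. Bidirectional curve fitting against DMSO baseline.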

Read-out in experiment [12]: Interleukin 6 Receptor (IL6R), IL6R (gene 3570)
The experiment in a line: LTEA_HepaRG_IL6R: Life Technologies and Expression Analysis (LTEA) Assay for Interleukin 6 Receptor (IL6R) using HepaRG (AID 2283510). In outline:
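Cells were thawed, plated and cultured 48 h, then medium was changed to serum-free induction medium. Chemicals were added in duplicate (100 uM top, half-log steps, 0.5% DMSO) for 48 h. Lysates were analyzed by qRT-PCR for IL6R expression.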

Read-out in experiment [13]: Potassium channel subfamily K member 1 (KCNK1), KCNK1 (gene 3775)
The experiment in a line: LTEA_HepaRG_KCNK1: Life Technologies and Expression Analysis (LTEA) Assay for Potassium channel subfamily K member 1 (KCNK1) using HepaRG (AID 2283511). In outline:
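HepaRG, 48 h exposure, 8-pt half-log series top 100 uM, 0.5% DMSO vehicle, duplicates. Readout: KCNK1 transcript by qRT-PCR (Fluidigm array), housekeeping-normalized; bidirectional curve fit relative to DMSO baseline.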

Read-out in experiment [14]: Keratin 19 (KRT19), KRT19 (gene 3880)
The experiment in a line: LTEA_HepaRG_KRT19: Life Technologies and Expression Analysis (LTEA) Assay for Keratin 19 (KRT19) using HepaRG (AID 2283512). In outline: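 Differentiated HepaRG cells in serum-free induction medium, exposed 48 h in duplicate to 8 half-log concentrations up to 100 uM in 0.5% DMSO. KRT19 mRNA by qRT-PCR, normalized to ACTB, GAPDH, POLR2A; bidirectional fit vs DMSO.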

Read-out in experiment [15]: JUN Transcription Factor, JUN (gene 3725)
The experiment in a line: LTEA_HepaRG_JUN: Life Technologies and Expression Analysis (LTEA) Assay for JUN Transcription Factor using HepaRG (AID 2283513). The essentials: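 Read-out is JUN transcript level by TaqMan qRT-PCR, normalized to ACTB, GAPDH and POLR2A, after 48 h chemical treatment of HepaRG cells. Concentration-response spanned eight half-log points up to 100 uM in 0.5% DMSO.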

Read-out in experiment [16]: Lipase C (LIPC), LIPC (gene 3990)
The experiment in a line: LTEA_HepaRG_LIPC: Life Technologies and Expression Analysis (LTEA) Assay for Lipase C (LIPC) using HepaRG (AID 2283514). In outline:
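HepaRG, 48 h exposure, 8-pt half-log series from 100 uM in 0.5% DMSO, duplicates. Readout: LIPC mRNA by Fluidigm qRT-PCR, housekeeping-normalized (ACTB/GAPDH/POLR2A). Gain or loss fitted bidirectionally against DMSO baseline.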

Read-out in experiment [17]: Lipoprotein lipase (LPL), LPL (gene 4023)
The experiment in a line: LTEA_HepaRG_LPL: Life Technologies and Expression Analysis (LTEA) Assay for Lipoprotein lipase (LPL) using HepaRG (AID 2283515). The essentials: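 HepaRG, 48 h exposure, 8-pt half-log dilutions from 100 uM, 0.5% DMSO vehicle, duplicates; qRT-PCR (Fluidigm array) of LPL mRNA vs housekeeping genes; bidirectional curve fit relative to DMSO baseline.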

Read-out in experiment [18]: MicroRNA 122 (MIR122), gene 406906
The experiment in a line: LTEA_HepaRG_MIR122: Life Technologies and Expression Analysis (LTEA) Assay for MicroRNA 122 (MIR122) using HepaRG (AID 2283516). Further: the transcript read is the microRNA miR-122. The essentials:
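Human liver HepaRG cultures receive test chemicals for 48 h at eight half-log concentrations from 100 uM. Expression is quantified by qRT-PCR with ACTB/GAPDH/POLR2A normalization and fitted bidirectionally against 0.5% DMSO.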

Read-out in experiment [19]: Intercellular Adhesion Molecule 1 (ICAM1), ICAM1 (gene 3383)
The experiment in a line: LTEA_HepaRG_ICAM1: Life Technologies and Expression Analysis (LTEA) Assay for Intercellular Adhesion Molecule 1 (ICAM1) using HepaRG (AID 2283507). The essentials:
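Differentiated human HepaRG cells in serum-free induction medium exposed 48 h in duplicate to 8 half-log concentrations (top 100 uM, 0.5% DMSO). ICAM1 mRNA quantified by TaqMan qRT-PCR, normalized to ACTB, GAPDH and POLR2A; bidirectional fitting versus DMSO.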

Read-out in experiment [20]: matrix metalloproteinase-10 (MMP10), MMP10 (gene 4319)
The experiment in a line: LTEA_HepaRG_MMP10: Life Technologies and Expression Analysis (LTEA) Assay for matrix metalloproteinase-10 (MMP10) using HepaRG (AID 2283517). The essentials: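 Transcript levels come from Fluidigm qRT-PCR normalized to three housekeeping genes, with curves fitted bidirectionally against 0.5% DMSO. Human HepaRG cells were dosed for 48 hours at concentrations up to 100 uM.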

Our source for the outcome and AC50 values is PubChem BioAssay (EPA / NIEHS).

Molecules are shown by their SMILES. Calls of active or inactive are those of the source. How the source made its calls: active means hit-call score of the fitted dose curve at least 0.9, where 1 is the maximum; inactive means score below 0.9.

Chain of Hypoxia-inducible factor 1-alpha (Homo sapiens) (Q16665 whole entry, looked up): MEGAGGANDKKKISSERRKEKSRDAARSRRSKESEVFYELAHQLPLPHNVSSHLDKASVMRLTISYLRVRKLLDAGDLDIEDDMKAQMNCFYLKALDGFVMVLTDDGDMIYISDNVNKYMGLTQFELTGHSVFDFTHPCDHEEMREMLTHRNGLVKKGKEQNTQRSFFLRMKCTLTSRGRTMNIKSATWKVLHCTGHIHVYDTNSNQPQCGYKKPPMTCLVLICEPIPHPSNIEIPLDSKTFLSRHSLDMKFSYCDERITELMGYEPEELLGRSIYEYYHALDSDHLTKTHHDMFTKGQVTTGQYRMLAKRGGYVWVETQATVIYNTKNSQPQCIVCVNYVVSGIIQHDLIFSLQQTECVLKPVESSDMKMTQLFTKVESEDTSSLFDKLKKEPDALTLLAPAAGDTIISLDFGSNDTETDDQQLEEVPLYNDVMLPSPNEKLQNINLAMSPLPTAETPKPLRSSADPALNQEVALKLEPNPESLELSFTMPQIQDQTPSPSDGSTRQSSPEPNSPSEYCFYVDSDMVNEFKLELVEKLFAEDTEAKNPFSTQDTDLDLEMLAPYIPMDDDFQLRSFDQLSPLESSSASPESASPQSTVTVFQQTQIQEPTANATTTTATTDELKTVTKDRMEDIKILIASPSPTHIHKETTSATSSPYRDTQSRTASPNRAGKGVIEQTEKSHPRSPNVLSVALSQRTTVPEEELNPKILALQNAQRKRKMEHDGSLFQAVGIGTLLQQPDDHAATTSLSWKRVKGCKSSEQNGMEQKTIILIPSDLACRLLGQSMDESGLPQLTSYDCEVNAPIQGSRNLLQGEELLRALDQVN

As to `Cc1ccc(C(C)(C)C)c(O)c1`, the molecule was classed as inactive in [1], in [2], in experiment [3], in experiment [4], in experiment [5] and in experiment [6]. In addition, the molecule was called inactive in experiment [7], in experiment [8], in [9], in experiment [10], in [11] and in experiment [12]. Also, the molecule was called inactive in [13], in experiment [14], in experiment [15], in experiment [16], in experiment [17] and in experiment [18].
For orientation: AC50 means the concentration giving half of the maximal activity seen. For the molecule `CCCCCCCC(=O)OC`, the molecule was classed as inactive in [1], in experiment [2], in [3], in experiment [4], in [5] and in [6]. Besides, the molecule was called inactive in experiment [8], in experiment [9], in experiment [10], in [11], in experiment [12] and in experiment [13]. Also, the call in experiment [14], in experiment [15], in experiment [16] and in experiment [18] was inactive. Moreover, the half-maximal activity concentration (AC50) in [17] is 12.4 µM (active).
Regarding `NC(=Nc1ccccc1)Nc1ccccc1`, the molecule was called inactive in [1], in experiment [2], in experiment [3], in [4], in experiment [5] and in experiment [6]. Moreover, the molecule was classed as inactive in experiment [8], in experiment [9], in [19], in [11], in experiment [12] and in experiment [13]. Moreover, the call in experiment [14], in experiment [15], in experiment [16], in [17], in experiment [18] and in [20] was inactive.
As for `CCCCc1nc2cccnc2n1Cc1ccc(-c2ccccc2-c2nnn[nH]2)cc1`, the result in [1], in [2], in experiment [3], in experiment [4], in experiment [5] and in [6] was inactive. Also, the call in experiment [7], in [8], in experiment [11], in [12], in [13] and in experiment [15] was inactive. For the same molecule, the call in experiment [16], in [17], in experiment [18] and in experiment [20] was inactive. Also, the AC50 in experiment [9] was 50 µM (active).
